Data as given in PubChem BioAssay (NCI).
This is part of a sample that, as a whole, favours compounds with a hit. Of some 79,000 tested, about 15% had one in any assay. Activity calls are given as the source filed them. No stated cut-off is given here; in the data, active means growth inhibition above about 70%; inactive means the rest.

Assays:
[1] = NCI Yeast Anticancer Drug Screen. Data for the rad52 strain (AID 147);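 further: 0% = growth of vehicle-treated control cultures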; conditions: S. cerevisiae rad52 mutant growth inhibition, active compounds read high
Method in brief: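 Genetically altered yeast (DNA damage repair defect) treated with compound; inhibition calculated relative to vehicle.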

[2] = NCI Yeast Anticancer Drug Screen. Data for the wt1 strain (AID 149);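 further: 0% = growth of vehicle-treated wt1 cultures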; conditions: S. cerevisiae wt1 strain (SPY 50644) growth inhibition, active compounds read high
Method in brief: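 wt1 strain grown with compound or vehicle; inhibition taken from the growth difference.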

[3] = NCI Yeast Anticancer Drug Screen. Data for the rad50EPP+ strain (AID 151);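 further: 0% = growth of vehicle-treated control cultures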; conditions: S. cerevisiae rad50 mutant strain, active compounds read high
Method in brief: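 Strain rad50EPP+; compound exposure; % growth inhibition vs vehicle.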

[4] = NCI Yeast Anticancer Drug Screen. Data for the mgt1 strain (AID 153); conditions: S. cerevisiae mgt1 mutant growth inhibition, active compounds read high
Method in brief: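 Read-out: yeast growth inhibition vs vehicle control. Strain mgt1, drawn from a panel altered in DNA damage repair or cell cycle control.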

[5] = NCI Yeast Anticancer Drug Screen. Data for the rad50 strain (AID 155);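 further: 0% = growth of vehicle-only cultures of the same strain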; conditions: S. cerevisiae rad50 strain growth inhibition, active compounds read high
Method in brief: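 DNA repair mutant yeast, compound exposure, growth read-out; inhibition is taken relative to vehicle.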

[6] = NCI Yeast Anticancer Drug Screen. Data for the mec2-1 strain (AID 157); conditions: S. cerevisiae mec2-1 strain, active compounds read high
Method in brief: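 Cells of the genetically defined mec2-1 yeast strain are incubated with test compound. Inhibition of growth is calculated against vehicle-treated controls.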

[7] = NCI Yeast Anticancer Drug Screen. Data for the rad14 strain (AID 159);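 further: 0% = growth of vehicle-treated control cultures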; conditions: S. cerevisiae rad14 strain growth inhibition, active compounds read high
Method in brief: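 DNA repair-defective yeast, compound-exposed; % growth inhibition derived by comparison with vehicle-treated controls.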

[8] = NCI Yeast Anticancer Drug Screen. Data for the sgs1 mgt1 strain (AID 161);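 further: 0% = growth of cultures given vehicle only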; conditions: S. cerevisiae sgs1 mgt1 strain, active compounds read high
Method in brief: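 Inhibition of yeast growth, normalised to vehicle-treated controls, is reported for a strain bearing genetic alterations in DNA damage repair.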

[9] = NCI Yeast Anticancer Drug Screen. Data for the CLN2oe strain (AID 163);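 further: 0% = growth of vehicle-only control cultures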; conditions: S. cerevisiae CLN2oe strain, active compounds read high
Method in brief: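 Strain altered in cell-cycle control, incubated with compound; growth compared to solvent-treated controls.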

[10] = NCI Yeast Anticancer Drug Screen. Data for the cln2 rad14 strain (AID 165);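 further: 0% = growth equal to vehicle treated cultures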; conditions: S. cerevisiae cln2 rad14 strain, active compounds read high
Method in brief: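 The screen exposed genetically defined yeast (cln2 rad14) to test compounds and scored growth inhibition relative to vehicle-treated controls.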

[11] = NCI Yeast Anticancer Drug Screen. Data for the bub3 strain (AID 167); conditions: S. cerevisiae bub3 mutant strain, active compounds read high
Method in brief: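 In this screen, a yeast mutant lacking normal mitotic checkpoint function is challenged with compound. Relative growth versus vehicle gives the inhibition value.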

[12] = NCI Yeast Anticancer Drug Screen. Data for the wt2 strain (AID 169);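 further: 0% = growth of vehicle-treated yeast cultures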; conditions: S. cerevisiae wt2 strain growth inhibition, active compounds read high
Method in brief: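 Steps: yeast strain treated with compound; growth recorded; inhibition calculated relative to cultures given vehicle alone.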

[13] = NCI Yeast Anticancer Drug Screen. Data for the mlh1 strain (AID 171);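 further: 0% = growth of vehicle-treated control cultures of the same strain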; conditions: S. cerevisiae mlh1 strain growth inhibition, active compounds read high
Method in brief: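 Yeast screen: mutant strain plus compound, growth scored against vehicle control wells.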

[14] = NCI Yeast Anticancer Drug Screen. Data for the sgs1 strain (AID 173);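 further: 0% = growth of vehicle-only control cultures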; conditions: S. cerevisiae sgs1 mutant, active compounds read high
Method in brief: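 Inhibition of yeast growth served as the measure. The mutant strain was treated with each compound, and growth was normalised to cultures receiving vehicle alone.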

[15] = NCI Yeast Anticancer Drug Screen. Data for the mlh1 rad18 strain (AID 175); conditions: S. cerevisiae mlh1 rad18 strain growth inhibition, active compounds read high
Method in brief: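 Compound-treated yeast growth, normalised to vehicle controls. Strain bears defined DNA repair mutations.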

[16] = NCI Yeast Anticancer Drug Screen. Data for the rad18 strain (AID 177); conditions: S. cerevisiae rad18 mutant growth inhibition, active compounds read high
Method in brief: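 Inhibition values reflect reduced yeast growth compared with vehicle-treated controls, using a strain engineered with a DNA damage repair defect.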

[17] = at 5.0 µM (retest, dose inferred, filed as 0.5)
[18] = at 50.0 µM (retest, dose inferred, filed as 5.0)

Measured: growth inhibition

O=C1c2ccccc2-c2ccc(N=Cc3ccccc3)cc21
inactive: [1]; at 1.2 µM -6% | [1]; at 3.7 µM -8% | [1]; at 11.0 µM 10% | [1]; at 33.0 µM 68% | [2]; at 1.2 µM 1% | [2]; at 3.7 µM 8% | [2]; at 11.0 µM 14% | [2]; at 33.0 µM 27% | [2]; at 100.0 µM 69% | [3]; at 1.2 µM -2% | [3]; at 3.7 µM 24% | [3]; at 11.0 µM 34% | [4]; at 1.2 µM -4% | [4]; at 3.7 µM -2% | [4]; at 11.0 µM -5% | [4]; at 33.0 µM -1% | [4]; at 100.0 µM 58% | [5]; at 1.2 µM -14% | [5]; at 3.7 µM -11% | [5]; [17] 8% | [5]; at 11.0 µM 26% | [5]; at 33.0 µM 66% | [5]; [18] 51% | [6]; at 1.2 µM -4% | [6]; at 3.7 µM -2% | [6]; [17] 4% | [6]; at 11.0 µM -3% | [6]; at 33.0 µM 2% | [6]; [18] 21% | [6]; at 50.0 µM 5% | [6]; at 100.0 µM 24% | [7]; at 1.2 µM 3% | [7]; at 3.7 µM 2% | [7]; at 11.0 µM 3% | [7]; at 33.0 µM 18% | [7]; at 100.0 µM 45% | [8]; [17] 5% | [8]; [18] 27% | [8]; at 50.0 µM 36.9% | [9]; at 1.2 µM -7% | [9]; at 3.7 µM -11% | [9]; at 11.0 µM -13% | [9]; at 33.0 µM -8% | [9]; at 100.0 µM 24% | [10]; [17] -2% | [10]; [18] 9% | [10]; at 50.0 µM 6.45% | [11]; at 1.2 µM -6% | [11]; at 3.7 µM -3% | [11]; [17] 0% | [11]; at 11.0 µM -1% | [11]; at 33.0 µM 9% | [11]; [18] 18% | [11]; at 50.0 µM 31.6% | [11]; at 100.0 µM 54% | [12]; at 1.2 µM 5% | [12]; at 3.7 µM 6% | [12]; at 11.0 µM 18% | [12]; at 33.0 µM 51% | [13]; at 1.2 µM -2% | [13]; at 3.7 µM -8% | [13]; at 11.0 µM -5% | [13]; at 33.0 µM 23% | [14]; at 1.2 µM -13% | [14]; at 3.7 µM -11% | [14]; at 11.0 µM -4% | [14]; at 33.0 µM 19% | [15]; [17] -12% | [15]; [18] 46% | [15]; at 50.0 µM 56.5% | [16]; at 1.2 µM -10% | [16]; at 3.7 µM -8% | [16]; at 11.0 µM -4% | [16]; at 33.0 µM 12%
active: [1]; at 100.0 µM 96% | [3]; at 33.0 µM 87% | [3]; at 100.0 µM 97% | [5]; at 50.0 µM 82.5% | [5]; at 100.0 µM 96% | [12]; at 100.0 µM 92% | [13]; at 100.0 µM 79% | [14]; at 100.0 µM 86% | [16]; at 100.0 µM 84%
